# Measured values as given in the antibiotic and cytotoxicity screens of Wong et al. (2023).
# The whole screen tested about 39,000 compounds, of which about 3,300 (8.5%) were called active. The sample as a whole holds a higher share of actives than the screen did.
# System: HepG2
# Test: cytotoxicity call (relative viability < 0.9)
# Settings: 10 µM
row,Structure (SMILES),cytotoxicity call
1,COc1ccc(CN(C)C[C@H]2OCCCC[C@H](C)Oc3ccc(NC(=O)Nc4ccccc4)cc3C(=O)N([C@H](C)CO)C[C@H]2C)cc1,inactive
2,O=C(C[C@@H]1C[C@@H]2c3cc(NC(=O)Nc4ccc(C(F)(F)F)cc4)ccc3O[C@@H]2[C@@H](CO)O1)NCc1ccc(Cl)cc1,inactive
3,COc1ccc(NC(=O)Nc2cccc3c2O[C@@H](CN(C)C(=O)Nc2cccc4ccccc24)[C@H](C)CN([C@H](C)CO)C3=O)cc1,inactive
4,C[C@@H]1CN([C@H](C)CO)C(=O)Cc2cc(NS(=O)(=O)c3ccccc3)ccc2O[C@@H]1CN(C)Cc1ccc(Cl)c(Cl)c1,active
5,Cc1noc(C)c1NC(=O)N(C)C[C@H]1Oc2c(NC(=O)C3CC3)cccc2C(=O)N([C@H](C)CO)C[C@H]1C,inactive
6,C[C@H](CO)N1C[C@H](C)[C@@H](CN(C)CC2CCCCC2)OCCCC[C@H](C)Oc2ccc(NC(=O)Nc3ccccc3)cc2C1=O,inactive
7,CCC(=O)N(C)C[C@H]1Oc2ncc(C#C[C@@H](C)O)cc2C(=O)N([C@@H](C)CO)C[C@H]1C,inactive
8,C[C@@H]1CN([C@H](C)CO)C(=O)c2cc(NC(=O)Nc3ccc(C(F)(F)F)cc3)ccc2O[C@@H](C)CCCCO[C@H]1CN(C)Cc1ccc2c(c1)OCO2,active
9,CC(C)NC(=O)Nc1cccc2c1O[C@H](CN(C)C(=O)Nc1ccc3c(c1)OCO3)[C@H](C)CN([C@H](C)CO)C2=O,inactive
10,C[C@@H]1CN([C@H](C)CO)C(=O)c2cccc(NC(=O)Nc3ccc(F)cc3)c2O[C@@H]1CN(C)C(=O)Nc1ccc(C(F)(F)F)cc1,inactive
11,C[C@@H]1CN([C@H](C)CO)C(=O)c2cc(NC(=O)CCCN(C)C)ccc2O[C@@H](C)CCCCO[C@@H]1CN(C)S(C)(=O)=O,inactive
12,C[C@H]1CN([C@@H](C)CO)S(=O)(=O)c2ccc(C#CC3(O)CCCC3)cc2O[C@H]1CN(C)C(=O)Nc1cccc(F)c1,inactive
13,C[C@@H]1CN([C@H](C)CO)C(=O)c2cc(NS(=O)(=O)c3ccccc3)ccc2O[C@@H](C)CCCCO[C@@H]1CN(C)S(=O)(=O)c1ccc(Cl)cc1,inactive
14,C[C@@H]1CCCCO[C@H](CN(C)Cc2ccc3c(c2)OCO3)[C@H](C)CN([C@@H](C)CO)C(=O)c2cc(NC(=O)Nc3ccccc3)ccc2O1,inactive
15,C[C@@H]1CN([C@@H](C)CO)C(=O)Cc2cc(NS(=O)(=O)c3ccc(Cl)cc3)ccc2O[C@H]1CN(C)Cc1ccc(-c2ccccc2)cc1,active
16,C[C@H](CO)N1C[C@H](C)[C@@H](CN(C)CC2CCCCC2)OCc2ccccc2-c2c(n(C)c3ccccc23)C1=O,inactive
17,CO[C@@H]1CN(C)C(=O)c2ccc(NC(=O)C3CC3)cc2OC[C@@H](C)N(C(=O)C2CCOCC2)C[C@@H]1C,inactive
18,O=C(CCCN1CC=C(n2c(=O)[nH]c3ccccc32)CC1)c1ccc(F)cc1,inactive
19,Cc1cc(C)c2nnc(SCC(=O)O)n2n1,inactive
20,C[C@@H]1CCCCO[C@H](CN(C)C(=O)Nc2ccccc2)[C@@H](C)CN([C@@H](C)CO)C(=O)c2cc(NS(=O)(=O)c3cccs3)ccc2O1,active
21,O=C(/C=C/c1cccc(-c2cn(-c3ccc(C[C@H]4C(=O)O[C@@H](Cc5ccccc5)[C@H]5[C@@H]6C=CCCC=C6CN54)cc3)nn2)c1)NO,inactive
22,C/C=C(/C)C(=O)O[C@@H]1[C@H](OC(C)=O)[C@]2(CO)[C@H](O)C[C@]3(C)C(=CC[C@H]4[C@@]5(C)CC[C@H](O[C@@H]6O[C@H](C(=O)O)[C@@H](O[C@@H]7O[C@H](CO)[C@@H](O)[C@H](O)[C@H]7O)[C@H](O)[C@H]6O[C@@H]6O[C@H](CO)[C@@H](O)[C@H](O)[C@H]6O)[C@](C)(CO)[C@@H]5CC[C@]43C)[C@@H]2CC1(C)C,inactive
23,C[C@@H]1CN([C@@H](C)CO)C(=O)c2cc(NC(=O)CCN3CCOCC3)ccc2O[C@H]1CN(C)Cc1ccc2c(c1)OCO2,inactive

row,Structure (SMILES),cytotoxicity call
1,C[C@@H]1CN([C@H](C)CO)C(=O)c2cc(NC(=O)C3CCCCC3)ccc2O[C@@H](C)CCCCO[C@H]1CN(C)C(=O)Nc1ccc2c(c1)OCO2,inactive
2,NC(=O)c1nnn(Cc2ccccc2)c1N,inactive
3,C[C@@H]1CN([C@H](C)CO)C(=O)c2cc(NC(=O)CCC(F)(F)F)ccc2O[C@@H](C)CCCCO[C@@H]1CN(C)S(=O)(=O)c1ccc(F)cc1,inactive
4,C[C@@H]1CN([C@@H](C)CO)C(=O)c2cccc(NS(=O)(=O)c3ccc(F)cc3)c2O[C@H]1CN(C)CC1CC1,inactive
5,COc1ccc([Si](C)(C)[C@H]2[C@H](CC(=O)N3Cc4ccccc4C[C@H]3CO)O[C@@]3(C(=O)N(Cc4ccc(N5CCOC5=O)cc4)c4ccccc43)[C@@H]2C)cc1,active
6,COc1ccc(C(=O)c2ccccc2O)c(O)c1,inactive
7,COc1ccc(CN(C)C[C@H]2Oc3c(NC(=O)Nc4ccc(C(F)(F)F)cc4)cccc3C(=O)N([C@@H](C)CO)C[C@@H]2C)cc1,inactive
8,Cc1cccc(CN(C)C[C@@H]2Oc3ncc(-c4cc5ccccc5o4)cc3C(=O)N([C@H](C)CO)C[C@@H]2C)c1,active
9,CCC1(O)C(=O)OCc2c1cc1n(c2=O)Cc2cc3c(CN(C)C)c(O)ccc3nc2-1.Cl (stereo not drawn),active
10,C[C@@H]1CN([C@H](C)CO)C(=O)c2cccc(NC(=O)Nc3ccc4c(c3)OCO4)c2O[C@@H]1CN(C)Cc1ccc(Oc2ccccc2)cc1,inactive
11,COc1ccc(NC(=O)Nc2cccc3c2O[C@H](CN(C)Cc2ccc(-c4ccccc4)cc2)[C@H](C)CN([C@H](C)CO)C3=O)cc1,active
12,C[C@@H]1CN([C@H](C)CO)C(=O)Cc2cc(NS(=O)(=O)c3ccc(Cl)cc3)ccc2O[C@H]1CN(C)Cc1ccc(Cl)c(Cl)c1,inactive
13,C[C@@H]1CCCCO[C@@H](CN(C)CC2CCCCC2)[C@@H](C)CN([C@H](C)CO)C(=O)c2cc(NS(=O)(=O)c3ccc(F)cc3)ccc2O1,active
14,C[C@@H]1CN([C@H](C)CO)C(=O)Cc2cc(NC(=O)Cc3cn(C)c4ccccc34)ccc2O[C@H]1CN(C)Cc1ccc(Cl)c(Cl)c1,inactive
15,C[C@@H]1CN([C@@H](C)CO)C(=O)c2cccc(NC(=O)c3ccncc3)c2O[C@H]1CN(C)S(=O)(=O)c1cccs1,inactive
16,CN(C)CCN1C(=O)CO[C@H]2CN(C(=O)NCc3cccnc3)C[C@@H]21,inactive
17,COc1ccc(CN(C)C[C@H]2Oc3ccc(NC(=O)CCCCCC(=O)Nc4ccccc4N)cc3CC(=O)N([C@@H](C)CO)C[C@H]2C)cc1,active
18,C[C@H](CO)N1C[C@H](C)[C@@H](CN(C)S(=O)(=O)c2ccc(F)cc2)OCCCC[C@H](C)Oc2ccc(NC(=O)Nc3ccc(C(F)(F)F)cc3)cc2C1=O,inactive
19,Cc1noc(C)c1NC(=O)Nc1ccc2c(c1)C(=O)N([C@@H](C)CO)C[C@@H](C)[C@H](CN(C)C(=O)Nc1cccc3ccccc13)O2,inactive
20,COc1ccc(S(=O)(=O)N(C)C[C@@H]2OCCCC[C@H](C)Oc3ccc(NC(=O)Nc4c(C)noc4C)cc3C(=O)N([C@@H](C)CO)C[C@@H]2C)cc1,inactive
21,Cc1noc(C)c1NC(=O)Nc1ccc2c(c1)C(=O)N([C@H](C)CO)C[C@H](C)[C@@H](CN(C)Cc1ccc(Cl)c(Cl)c1)OCCCC[C@H](C)O2,inactive
22,CCOC(=O)c1cnn2c(=O)cc(C)[nH]c12,inactive
23,C[C@@H]1CCCCO[C@H](CN(C)C(=O)Nc2ccc(C(F)(F)F)cc2)[C@H](C)CN([C@@H](C)CO)C(=O)c2cc(NC(=O)c3ccccc3)ccc2O1,inactive

row,Structure (SMILES),cytotoxicity call
1,C[C@@H]1CN([C@H](C)CO)C(=O)c2cccc(NC(=O)Nc3cccc4ccccc34)c2O[C@H]1CN(C)C(=O)Nc1ccc(F)cc1,inactive
2,CC(=O)c1cccc(S(=O)(=O)N2[C@@H]3CC[C@@H](C3)[C@H]2c2nc3cccc(OCc4ccc(F)cc4)c3[nH]2)c1,inactive
3,CN(C)c1cc(CNCC(C)(C)C)c(O)c2c1C[C@H]1C[C@H]3[C@H](N(C)C)C(=O)[C@H](C(N)=O)C(=O)[C@@]3(O)C(=O)[C@@H]1C2=O,inactive
4,Nc1nc2c(ncn2COC(CO)CO)c(=O)[nH]1.O,inactive
5,C[C@@H]1CN([C@H](C)CO)S(=O)(=O)c2ccc(C#Cc3ccc(F)cc3)cc2O[C@H]1CN(C)S(=O)(=O)c1ccc(F)cc1,inactive
6,O=C1c2ccccc2[C@@]2(Cc3ccccc3N(Cc3ccccc3)C2=O)[C@H](c2ccc(CO)cc2)N1Cc1ccccc1C(F)(F)F,inactive
7,O=C(C[C@@H]1CC[C@@H](NS(=O)(=O)c2ccccc2)[C@@H](CO)O1)NCc1ccncn1,inactive
8,CCOC(=O)[C@H]1C/C=C/C[C@H](C(=O)OCC)C(=O)O[C@H]2[C@@H](OC)O[C@H](CO)[C@@H](OC(=O)Nc3ccc(OC)cc3)[C@@H]2OC1=O,inactive
9,COC1C(=O)C2(C)C(OC)CC3OCC3(OC(C)=O)C2C(OC(=O)c2ccccc2)C2(O)CC(OC(=O)C(O)C(NC(=O)OC(C)(C)C)c3ccccc3)C(C)=C1C2(C)C (stereo not drawn),active
10,CO[C@H]1CN(C)C(=O)c2ccc(NS(=O)(=O)CC(F)(F)F)cc2OC[C@H](C)N(C(=O)c2ccc3c(c2)OCO3)C[C@H]1C,inactive
11,C[C@H](CO)N1C[C@H](C)[C@H](CN(C)S(=O)(=O)c2cn(C)cn2)Oc2cc(C3=CCCCC3)ccc2S1(=O)=O,inactive
12,C[C@@H]1CN([C@H](C)CO)S(=O)(=O)c2ccc(C#C[C@@H](C)O)cc2O[C@H]1CN(C)C(=O)C1CCCCC1,inactive
13,Cc1c(N)nc([C@H](CC(N)=O)NC[C@H](N)C(N)=O)nc1C(=O)N[C@H](C(=O)N[C@H](C)[C@@H](O)[C@H](C)C(=O)N[C@H](C(=O)NCCc1nc(-c2nc(C(=O)NCCCNCCCCN)cs2)cs1)[C@@H](C)O)[C@@H](O[C@@H]1O[C@@H](CO)[C@@H](O)[C@H](O)[C@@H]1O[C@@H]1O[C@H](CO)[C@@H](O)[C@H](OC(N)=O)[C@@H]1O)c1c[nH]cn1,inactive
14,C[C@H](CO)N1C[C@H](C)[C@@H](CN(C)C(=O)c2ccc3c(c2)OCO3)Oc2ncc(C3=CCCC3)cc2C1=O,inactive
15,C[C@@H]1CN([C@@H](C)CO)C(=O)c2cc(NC(=O)c3ccccc3)ccc2O[C@@H](C)CCCCO[C@@H]1CN(C)C(=O)Nc1ccc(C(F)(F)F)cc1,active
16,C[C@@H]1CN([C@@H](C)CO)C(=O)c2cccc(NC(=O)c3ccc(-c4nccs4)cc3)c2O[C@@H]1CN(C)C(=O)Nc1ccc2c(c1)OCO2,inactive
17,Cc1noc(C)c1NC(=O)Nc1ccc2c(c1)C(=O)N([C@H](C)CO)C[C@@H](C)[C@H](CN(C)Cc1ccc3c(c1)OCO3)OCCCC[C@H](C)O2,inactive
18,C[C@H](CO)N1C[C@H](C)[C@H](CN(C)Cc2ccc(Cl)c(Cl)c2)Oc2ccc(NS(=O)(=O)c3ccccc3)cc2CC1=O,inactive
19,COc1ccc(cc1)S(=O)(=O)N1C[C@]2(C1)CN([C@@H](CO)c1c2c2ccc(cc2n1C)OC)C(=O)CN(C)C,inactive
20,C[C@H](O)C#Cc1ccc2c(c1)O[C@H](CN(C)C(=O)CN(C)C)[C@@H](C)CN([C@@H](C)CO)S2(=O)=O,inactive
21,NCC(=O)NCC(=O)O,inactive
22,COC(=O)[C@@H]1C[C@H](C#N)N[C@@H]1c1ccccn1,inactive
